Our source for the growth inhibition, inhibition and outcome values is PubChem BioAssay.

Test [1] is described as follows: antimalarial activity against Dd2 strain (AID 2302;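 active = growth inhibition above 50% at the single 2 µM test dose, taken to imply half-maximal potency below 2 µM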;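 also: 0% = DMSO untreated growth and 100% = chloroquine plus artemisinin killed control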). Conditions: P. falciparum Dd2 in RBCs, LDH growth readout, 72 h; at 2 µM; hits give high values.
Test [2] can be described thus: human hepatoma cell viability loss – ATP luminescence, cytotoxicity control for P. falciparum antimalarial project, primary screen (AID 2303;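 active = inhibition above 50%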;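 also: 0% = DMSO wells and 100% = digitonin-killed cells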). Conditions: HepG2 viability, 24-48 h, at 10 µM, hits give high values.
Test [3] deals with L-lactate dehydrogenase (Plasmodium falciparum (isolate CDC / Honduras)) (UniProt Q27743). Briefly: PfLDH activity inhibition – cell lysate, 3D7 strain, counter-screen for P. falciparum growth inhibition project (AID 2304).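 Also: 0% = vehicle and 100% = reference inhibitor.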 The conditions noted are these: P. falciparum 3D7 crude extract, LDH APAD/NBT absorbance; at 2 µM; hits give high values. (Counterscreens check selectivity or assay interference.)

Test [4] is described as follows: inhibition of 3D7 malaria parasite growth – strain 3D7 (AID 2306).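 Also: 0% = DMSO wells and 100% = chloroquine plus artemisinin control wells.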 Conditions: P. falciparum 3D7 erythrocytic growth, LDH absorbance, 72 h; at 2 µM; hits give high values.
The target in test [5] is Calcium-dependent protein kinase 1 (Plasmodium falciparum (isolate 3D7)) (UniProt P62344). Kind of test: PfCDPK1 kinase inhibitors, biochemical, TCAMS library (AID 1159585; cut-off not given, nearly all actives have IC50 up to about 0.98 µM;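 also: inhibitors leave more ATP so luminescence rises with inhibition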). The conditions noted are these: recombinant PfCDPK1, Kinase-Glo ATP depletion luminescence. Background: In Kinase-Glo more light means more ATP remaining.
Test [6] addresses Plasmodium falciparum protein kinase 6 (PK6, PF3D7_1337100) (UniProt Q8IDW1). Briefly: PfPK6 kinase inhibitors, biochemical, TCAMS library (AID 1159586). Conditions: recombinant PfPK6, Kinase-Glo ATP depletion luminescence.
The target of test [7] is Protein kinase 7 (PK7), Plasmodium falciparum 3D7 (PF3D7_0213400) (UniProt Q7YTF7). Briefly: inhibition of Plasmodium PK7 catalytic activity – biochemical, TCAMS antimalarial set, Kinase-Glo luminescence (AID 1159587). The conditions noted are these: recombinant PfPK7, Kinase-Glo ATP depletion luminescence.
For test [8], the target named is Calcium-dependent protein kinase 4 (Plasmodium falciparum (isolate 3D7)) (UniProt Q8IBS5). Briefly: PfCDPK4 kinase inhibitors, biochemical, TCAMS library (AID 1159588; cut-off not given, nearly all actives have IC50 up to about 0.91 µM). Conditions: recombinant PfCDPK4, Kinase-Glo ATP depletion luminescence.

A number with no mark means an inactive call. For some of these results: Entries with a potency or affinity are not part of this list. Activity calls are given as the source filed them. Unless noted, no rule for the calls is given here.

Chain of Protein kinase 7 (PK7), Plasmodium falciparum 3D7 (PF3D7_0213400) (Q7YTF7 1-343): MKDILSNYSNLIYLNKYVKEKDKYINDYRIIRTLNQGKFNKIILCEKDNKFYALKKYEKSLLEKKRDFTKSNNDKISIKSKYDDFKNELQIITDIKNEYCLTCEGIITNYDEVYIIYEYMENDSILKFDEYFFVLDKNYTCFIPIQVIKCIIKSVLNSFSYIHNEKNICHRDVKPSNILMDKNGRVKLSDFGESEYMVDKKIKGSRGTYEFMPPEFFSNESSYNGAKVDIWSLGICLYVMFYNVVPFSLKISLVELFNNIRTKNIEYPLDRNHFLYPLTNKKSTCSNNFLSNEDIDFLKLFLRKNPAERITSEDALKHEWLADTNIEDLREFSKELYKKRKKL
Chain of Calcium-dependent protein kinase 1 (Plasmodium falciparum (isolate 3D7)) (P62344 whole entry, looked up): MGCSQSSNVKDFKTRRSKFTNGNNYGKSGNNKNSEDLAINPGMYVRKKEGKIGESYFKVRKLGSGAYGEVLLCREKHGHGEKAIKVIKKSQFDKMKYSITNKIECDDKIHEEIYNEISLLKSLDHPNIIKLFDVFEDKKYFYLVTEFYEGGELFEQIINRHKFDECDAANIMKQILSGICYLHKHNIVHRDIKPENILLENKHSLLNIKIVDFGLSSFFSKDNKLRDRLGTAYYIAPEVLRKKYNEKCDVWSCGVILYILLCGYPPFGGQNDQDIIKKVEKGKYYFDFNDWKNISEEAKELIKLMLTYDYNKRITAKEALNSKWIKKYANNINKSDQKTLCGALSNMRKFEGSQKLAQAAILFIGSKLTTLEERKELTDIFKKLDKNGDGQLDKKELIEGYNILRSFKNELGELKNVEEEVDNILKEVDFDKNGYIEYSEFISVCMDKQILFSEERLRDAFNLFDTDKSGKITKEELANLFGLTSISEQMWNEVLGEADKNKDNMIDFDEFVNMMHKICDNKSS
Chain of Calcium-dependent protein kinase 4 (Plasmodium falciparum (isolate 3D7)) (Q8IBS5 whole entry, looked up): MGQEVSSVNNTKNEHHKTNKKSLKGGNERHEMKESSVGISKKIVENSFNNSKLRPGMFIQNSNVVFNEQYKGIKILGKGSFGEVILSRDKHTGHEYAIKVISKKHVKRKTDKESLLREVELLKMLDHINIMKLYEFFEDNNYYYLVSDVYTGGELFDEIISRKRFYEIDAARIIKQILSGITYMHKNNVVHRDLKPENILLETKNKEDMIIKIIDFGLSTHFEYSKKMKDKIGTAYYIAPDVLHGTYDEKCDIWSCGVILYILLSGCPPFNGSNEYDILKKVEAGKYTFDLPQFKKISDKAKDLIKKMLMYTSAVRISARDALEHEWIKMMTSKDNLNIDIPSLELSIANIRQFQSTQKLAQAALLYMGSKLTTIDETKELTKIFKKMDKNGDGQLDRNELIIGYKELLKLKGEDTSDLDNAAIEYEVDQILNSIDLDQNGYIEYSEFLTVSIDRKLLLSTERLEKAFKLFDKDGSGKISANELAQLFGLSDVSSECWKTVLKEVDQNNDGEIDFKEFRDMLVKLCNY
Chain of L-lactate dehydrogenase (Plasmodium falciparum (isolate CDC / Honduras)) (Q27743 whole entry, looked up): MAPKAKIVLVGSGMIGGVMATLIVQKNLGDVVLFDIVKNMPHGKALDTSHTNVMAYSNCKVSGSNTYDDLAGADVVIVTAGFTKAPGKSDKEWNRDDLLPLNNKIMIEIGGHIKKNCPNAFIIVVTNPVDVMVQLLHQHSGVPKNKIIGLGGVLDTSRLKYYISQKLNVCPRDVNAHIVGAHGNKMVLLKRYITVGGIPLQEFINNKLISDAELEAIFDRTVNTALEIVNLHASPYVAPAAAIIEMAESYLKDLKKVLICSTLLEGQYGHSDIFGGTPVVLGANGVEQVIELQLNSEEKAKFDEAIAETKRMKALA
Chain of Plasmodium falciparum protein kinase 6 (PK6, PF3D7_1337100) (Q8IDW1 1-305): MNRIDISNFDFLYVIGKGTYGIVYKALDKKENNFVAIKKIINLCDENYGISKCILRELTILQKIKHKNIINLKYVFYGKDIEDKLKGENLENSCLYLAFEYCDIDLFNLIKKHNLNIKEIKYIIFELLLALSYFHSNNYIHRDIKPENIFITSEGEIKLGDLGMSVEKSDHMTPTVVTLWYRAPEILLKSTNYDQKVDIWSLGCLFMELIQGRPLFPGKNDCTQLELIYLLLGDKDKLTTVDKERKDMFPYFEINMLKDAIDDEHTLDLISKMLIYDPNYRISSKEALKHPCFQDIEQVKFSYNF

The term inhibition denotes the change of the read-out against control, counted positive when it falls. On to `CCc1ccc(NC(=O)C=NN=C(N)N)cc1`, for which the results for the growth inhibition in test [1] and in test [4] were 3% and 100% (active), respectively. Besides, the inhibition is 13% in test [2] and -2% in test [3]. Besides, the outcome in test [5], in test [6], in test [7] and in test [8] was inactive.
`CO/C(=C\C=C\c1cc2cc(Cl)c(Cl)cc2[nH]1)C(=O)NCCCN1CCCC[C@@H]1C`: the growth inhibition in test [1] was 83% (active); in test [4], 99% (active). For the same molecule, the inhibition in test [2] is 33%; in test [3] it was 1%. Moreover, the outcome in test [5], in test [6], in test [7] and in test [8] was inactive.
As for `CC1(C)N=C(N)N=C(N)N1c1ccc(Oc2ccccc2)cc1`, the growth inhibition in test [1] is 3%; in test [4] it was 98% (active). The inhibition in test [2] is 13%; in test [3], -6%. Moreover, the outcome in test [5], in test [6], in test [7] and in test [8] was inactive.
In the case of `O=C(NC1c2ccccc2Oc2ccccc21)c1ccccc1O`, the growth inhibition in test [1] was -3%; in test [4], 95% (active). For the same molecule, the inhibition is -3% in test [2] and -1% in test [3]. Besides, the outcome in test [5], in test [6], in test [7] and in test [8] was inactive.
With `Cc1cccc(-c2cccc(CNc3nc(NCCc4ccc(O)cc4)nc(N4CCNCC4)n3)c2)c1`, the growth inhibition was -3% in test [1] and 84% (active) in test [4]. In addition, the inhibition in test [2] is 50% (active); in test [3] it was 0%. In addition, the result in test [5], in test [6], in test [7] and in test [8] was inactive.
`CCOc1cc2ncnc(Nc3ccc(OCc4c(F)cccc4F)c(OC)c3)c2cc1OCC`: the growth inhibition was 60% (active) in test [1] and 96% (active) in test [4]. Also, the inhibition is 7% in test [2] and -2% in test [3]. In addition, the outcome in test [5], in test [6], in test [7] and in test [8] was inactive.
With `CC(=O)N(C)c1ccc(C(=O)Nc2cccc(-c3cccc(-c4nc5ccc(C(F)(F)F)cc5[nH]4)c3)c2)cc1`, the growth inhibition in test [1] was 29%; in test [4], 96% (active). Also, the inhibition was 31% in test [2] and -6% in test [3]. In addition, the result in test [5], in test [6], in test [7] and in test [8] was inactive.
As to `O=C(C=Cc1cccc(F)c1)NC1CCC(CCN2CCc3ccc(-c4cnccn4)cc3CC2)CC1` (stereo not given), the growth inhibition in test [1] was 67% (active); in test [4], 100% (active). For the same molecule, the figures for the inhibition in test [2] and in test [3] were 51% (active) and -1%, respectively. The result in test [5], in test [6], in test [7] and in test [8] was inactive.
For `CC(=O)Nc1ccc(OCCCCN(Cc2ccccc2OC(F)(F)F)c2ccc(C(F)(F)F)c(C#N)c2)c(Cl)c1`, the results for the growth inhibition in test [1] and in test [4] were 96% (active) and 89% (active), respectively. Besides, the inhibition was 11% in test [2] and -2% in test [3]. Also, the outcome in test [5], in test [6], in test [7] and in test [8] was inactive.
For `O=C(NCCc1ccccc1)N(Cc1ccccc1-c1cccc(CNC2CCCC2)c1)C1CCN(Cc2ccccc2)CC1`, the results for the growth inhibition in test [1] and in test [4] were 87% (active) and 95% (active), respectively. Further, the inhibition in test [2] is 31%; in test [3], 5%. For the same molecule, the outcome in test [5], in test [6], in test [7] and in test [8] was inactive.
Turning to `CCOc1ccc(C(C)NC(=O)c2cc(Cl)ccc2OC)cc1OCC` (stereo not given), the growth inhibition was 99% (active) in test [1] and 101% (active) in test [4]. Further, the inhibition is -1% in test [2] and -2% in test [3]. In addition, the result in test [5], in test [6], in test [7] and in test [8] was inactive.
With `O=C(Nc1ccsc1)Nc1cccc(-c2cccc(-c3nc4ccc(F)cc4[nH]3)c2)c1`, the growth inhibition was 41% in test [1] and 100% (active) in test [4]. Further, the inhibition in test [2] was 46%; in test [3] it was 2%. Also, the result in test [5], in test [6], in test [7] and in test [8] was inactive.
For `CCOc1c(CNCCCNc2nc3ccccc3[nH]2)cc(Br)cc1OC`, the growth inhibition is 0% in test [1] and 99% (active) in test [4]. Further, the inhibition in test [2] is 29%; in test [3], 2%. Also, the result in test [5], in test [6], in test [7] and in test [8] was inactive.
Regarding `Fc1cccc(C=NNc2ccnc3ccccc23)c1`, the growth inhibition was 72% (active) in test [1] and 103% (active) in test [4]. In addition, the values for the inhibition in test [2] and in test [3] were 3% and 7%, respectively. For the same molecule, the result in test [5], in test [6], in test [7] and in test [8] was inactive.
With `N#Cc1cccc(C(=O)N2CCOC(CCN3CCC(c4ccccc4)CC3)(c3ccc(Cl)c(Cl)c3)C2)c1` (stereo not given), the results for the growth inhibition in test [1] and in test [4] were 49% and 87% (active), respectively. Moreover, the values for the inhibition in test [2] and in test [3] were 51% (active) and 0%, respectively. The outcome in test [5], in test [6], in test [7] and in test [8] was inactive.
`CCOC(=O)c1c(NC(NC(=O)c2ccc(C(C)(C)C)cc2)C(Cl)(Cl)Cl)sc2c1CCCC2` (stereo not given): the growth inhibition in test [1] is 94% (active); in test [4] it was 98% (active). In addition, the inhibition in test [2] was 1%; in test [3], -3%. For the same molecule, the outcome in test [5], in test [6], in test [7] and in test [8] was inactive.
For `O=c1cc(NCCCNC2CCCc3c2cc(Cl)c(Cl)c3Cl)[nH]c2ccccc12` (stereo not given), the growth inhibition was 64% (active) in test [1] and 100% (active) in test [4]. For the same molecule, the values for the inhibition in test [2] and in test [3] were 6% and -10%, respectively. For the same molecule, the result in test [5], in test [6], in test [7] and in test [8] was inactive.
As for `CC(C)(C)Nc1cc(C2CC2)nc(-c2ccccn2)n1`, the growth inhibition in test [1] is 75% (active); in test [4] it was 88% (active). Moreover, the inhibition was -2% in test [2] and -1% in test [3]. Also, the result in test [5], in test [6], in test [7] and in test [8] was inactive.
For `NC1=NC2(CCCCC2)N(OCCCCCCc2ccccc2)C(N)=N1`, the values for the growth inhibition in test [1] and in test [4] were 69% (active) and 100% (active), respectively. Moreover, the inhibition in test [2] is 73% (active); in test [3], -2%. Also, the result in test [5], in test [6], in test [7] and in test [8] was inactive.
In the case of `Cc1nc(NCc2ccccc2)cc(NCC(O)c2ccc(O)cc2)n1` (stereo not given), the growth inhibition was 10% in test [1] and 85% (active) in test [4]. Moreover, the inhibition was 5% in test [2] and -2% in test [3]. Also, the outcome in test [5], in test [6], in test [7] and in test [8] was inactive.
